STK33 inh: blocks human STK33 kinase activity; inhibition, % at 12.5 µM; AID 2322; ADP-Glo luminescence, MBP substrate; actives 0.44% (n = 27,000); Q9BYT3; in the data active = inhibition above about 20%; inconclusive = no clear call, values can overlap the other calls
Target sequence (Q9BYT3 whole entry, looked up): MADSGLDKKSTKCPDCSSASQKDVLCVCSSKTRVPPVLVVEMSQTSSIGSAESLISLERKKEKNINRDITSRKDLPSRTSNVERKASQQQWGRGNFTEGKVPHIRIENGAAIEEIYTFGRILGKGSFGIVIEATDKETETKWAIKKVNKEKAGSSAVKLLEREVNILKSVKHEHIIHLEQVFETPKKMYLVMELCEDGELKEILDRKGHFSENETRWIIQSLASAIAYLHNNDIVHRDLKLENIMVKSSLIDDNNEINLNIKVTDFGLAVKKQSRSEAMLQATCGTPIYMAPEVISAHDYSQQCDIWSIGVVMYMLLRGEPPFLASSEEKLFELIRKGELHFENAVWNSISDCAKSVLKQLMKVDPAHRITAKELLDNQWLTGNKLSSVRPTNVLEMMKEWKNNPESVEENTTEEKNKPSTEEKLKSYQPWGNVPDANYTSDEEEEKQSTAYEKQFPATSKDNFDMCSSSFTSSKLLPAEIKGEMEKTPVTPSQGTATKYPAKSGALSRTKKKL
PD-1 reversal: activators reversing PD-1 mediated T-cell inhibition | primary human CD4 T cells, PD-L1 beads, CellTiter-Glo 96 h | activation, % (no concentration beside the values) | 29,000 tested, under 10 active | AID 2316; call rule not given here
NOMO-1 viab: STK33 inhibitor candidate reducing NOMO-1 cell viability. NOMO-1 AML viability, CellTiter-Glo luminescence, 72 h. inhibition, % (test concentration not listed). actives 7.5% (n = 37,000); in the data active = inhibition above about 80%; inconclusive = no clear call, values can overlap the other calls
Of the large screens only hits and unclear results are named; the others gave an inactive call. Only a selection was taken, and hits are over-represented in it overall.

Cc1c(Br)ccc(NC(=O)Cn2cnc3sc4c(c3c2=O)CCCC4)c1C	none (no result: PD-1 reversal)
CC(C)Oc1ccccc1NC(=O)CSc1nnc(-c2ccccc2Cl)o1	none
Cc1ccccc1NC(=O)COc1ccc(C)c([N+](=O)[O-])c1	none
CC1(C)Cc2nc(-c3ccccc3)nc(SCC(=O)Nc3ccc(Br)cc3)c2CO1	NOMO-1 viab 101
CC(C)=CCCC1(C)C=Cc2c(c(C)cc3c2[nH]c2cc(O)ccc23)O1 (stereo not drawn)	NOMO-1 viab 107.9
C[C@H]1CN([C@@H](C)CO)C(=O)c2cccc(NC(=O)Nc3ccc(F)cc3)c2O[C@H]1CN(C)Cc1ccc(C(=O)O)cc1	none (no result: STK33 inh)
COc1ccc(-c2nc3cc(NC(=O)COc4ccc([N+](=O)[O-])cc4)ccc3o2)cc1Cl	none
COc1ccc(S(=O)(=O)N(C)C[C@@H]2Oc3ccc(NC(=O)Nc4ccc(F)cc4)cc3CC(=O)N([C@H](C)CO)C[C@H]2C)cc1	none
COC(=O)COc1cccc(NC(=O)c2ccccc2Cl)c1	NOMO-1 viab 118.6 (no result: PD-1 reversal)
C[C@H]1CN([C@@H](C)CO)C(=O)Cc2cc(NC(=O)Nc3ccccc3)ccc2O[C@H]1CN(C)Cc1ccc(-c2ccccc2)cc1	none
O=C(NCCCn1ccnc1)c1nn2c(C(F)(F)F)cc(-c3cccs3)nc2c1Br	none (no result: PD-1 reversal)
C[C@H](CO)N1C[C@H](C)[C@H](CN(C)S(=O)(=O)c2ccc(F)cc2)Oc2ccc(NC(=O)Nc3ccc4c(c3)OCO4)cc2CC1=O	NOMO-1 viab 126
CC1(C)NC(=O)N(CC(=O)Nc2ccc(Br)cc2)C1=O	none (no result: PD-1 reversal)
COc1ccc(NC(=O)c2ccc(OC(C)C(=O)Nc3ccccc3C(F)(F)F)cc2)cc1Cl (stereo not drawn)	none
COc1ccc(OC)c(S(=O)(=O)c2ccc(Br)cc2)c1	none (no result: STK33 inh)
COc1ccc(NC(=O)Nc2cccc3c2O[C@H](CN(C)Cc2ccccc2)[C@@H](C)CN([C@@H](C)CO)C3=O)cc1	none (no result: STK33 inh)
Cc1ccc(S(=O)(=O)Nc2cccc3c2O[C@@H](CN(C)C(=O)Nc2ccc(C(F)(F)F)cc2)[C@@H](C)CN([C@H](C)CO)C3=O)cc1	none (no result: STK33 inh, PD-1 reversal)
C[C@H](CO)N1C[C@H](C)[C@H](CN(C)S(=O)(=O)c2ccc(Cl)cc2)Oc2ccc(NC(=O)NC3CCCCC3)cc2CC1=O	NOMO-1 viab 119 (no result: PD-1 reversal)
COC(=O)/C=C/c1ccc(OC)c(/C=C/C(C)(C)O)c1	none
COC(=O)COc1cccc(NC(=O)c2ccccc2F)c1	NOMO-1 viab 121.5
CCn1c(SCC(=O)Nc2cccc(F)c2)nnc1-c1ccc(OC)cc1	none (no result: PD-1 reversal)
COc1cc(/C=C/C(=O)N2CCC=CC2=O)cc(OC)c1OC	NOMO-1 viab 118.9 (no result: PD-1 reversal)
COc1ccc(NC(=O)CSC2CC(=O)N(c3ccccc3C)C2=O)cc1 (stereo not drawn)	none (no result: PD-1 reversal)
COc1ccc([Si](C)(C)[C@@H]2[C@@H](CCn3cc([C@H](O)c4ccccc4)nn3)O[C@]3(C(=O)N(Cc4cccc(N5CCOC5=O)c4)c4ccccc43)[C@H]2C)cc1	none (no result: PD-1 reversal, NOMO-1 viab)
C[C@@H]1CCCCO[C@@H](CN(C)S(=O)(=O)c2ccc(Cl)cc2)[C@@H](C)CN([C@H](C)CO)C(=O)c2cc(NC(=O)Nc3ccc(C(F)(F)F)cc3)ccc2O1	none
C[C@@H]1CN([C@@H](C)CO)C(=O)c2cc(N(C)C)ccc2O[C@@H]1CN(C)Cc1ccc(Cl)c(Cl)c1	none (no result: STK33 inh)
Cc1cc(C)c(NC(=O)CN(C)S(=O)(=O)c2ccc(Cl)cc2)c(C)c1	none
c1ccc(SCCN2CCN(CCSc3ccccc3)CC2)cc1	none (no result: STK33 inh)
COc1ccc(S(=O)(=O)N(C)CC(=O)NC2CC2)cc1C	none (no result: PD-1 reversal)
CCCc1nc2c([nH]1)C(c1cccc(O)c1)C(C#N)=C(N)O2 (stereo not drawn)	none (no result: STK33 inh)
COc1ccc(NC(=O)CSc2nnc(N)s2)cc1Cl	none (no result: PD-1 reversal)
Cc1ccc(Cl)cc1N(CC(=O)Nc1ccc(C(N)=O)cc1)S(C)(=O)=O	none
Cc1cccc(NC(=O)CSc2nc3sc(C)c(C)c3c(=O)n2C)c1C	none (no result: PD-1 reversal)
CC1(C)N=C(NS(=O)(=O)c2cc(C(F)(F)F)cc(C(F)(F)F)c2)N(c2ccccc2)O1	none (no result: STK33 inh)
CCOC(=O)C1CCN(C(=O)N2c3ccccc3Sc3ccccc32)CC1	none (no result: STK33 inh)
C[C@H](CO)N1C[C@H](C)[C@H](CN(C)Cc2ccc(C(=O)Nc3ccccc3N)cc2)Oc2ccc(NC(=O)Cc3ccccc3)cc2C1=O	NOMO-1 viab 104 (no result: STK33 inh)
COc1ccc(NC(=O)CSc2nc3c(cc2C#N)CCCCC3)cc1	none
C[C@H]1CN([C@@H](C)CO)C(=O)c2cc(NC(=O)NC3CCCCC3)ccc2O[C@H]1CN(C)Cc1ccc2c(c1)OCO2	NOMO-1 viab 101.6 (no result: STK33 inh)
CCN(CC)C(=O)N1CCN(CCC#N)CC1	none (no result: STK33 inh)
CS(=O)(=O)N(CC(=O)Nc1ccc(Cl)c(Cl)c1)c1ccc(Br)cc1	NOMO-1 viab 115
COC(=O)C1=C(C)NC2=C(C(=O)c3ccccc32)C1c1ccc(OCc2cccc([N+](=O)[O-])c2)cc1 (stereo not drawn)	none (no result: PD-1 reversal, NOMO-1 viab)
CCOc1ccc(C2(C)CC(C)(C)Nc3ccccc32)cc1 (stereo not drawn)	NOMO-1 viab 114 (no result: STK33 inh)
O=C(ON1C(=O)c2ccccc2C1=O)C1CCCCC1	NOMO-1 viab 125.9 (no result: STK33 inh)
Cc1cccc(NC(=O)c2ccc(OC(C)C(=O)Nc3ccccc3C(F)(F)F)cc2)c1C (stereo not drawn)	NOMO-1 viab 113
C[C@@H]1CN([C@@H](C)CO)C(=O)c2cc(NC(=O)Cc3cn(C)c4ccccc34)ccc2O[C@H]1CN(C)Cc1ccc2c(c1)OCO2	none
O=C(COc1ccc(Br)cc1)Nc1cccc2ncccc12	none
CC(C(=O)Nc1cc(Cl)ccc1Oc1ccccc1)N(c1ccccc1)S(C)(=O)=O (stereo not drawn)	none
COc1ccc(NC(=O)Nc2ccc3c(c2)CC(=O)N([C@@H](C)CO)C[C@@H](C)[C@@H](CN(C)S(=O)(=O)c2ccc(F)cc2)O3)cc1	none
C[C@H]1CN([C@@H](C)CO)C(=O)Cc2cc(N(C)C)ccc2O[C@H]1CN(C)Cc1ccc(C(=O)Nc2ccccc2N)cc1	NOMO-1 viab 141 (no result: STK33 inh)
COC(=O)NC(Nc1ccccc1C(F)(F)F)C(=O)c1ccccc1 (stereo not drawn)	none (no result: STK33 inh)
O=S(=O)(c1ccc(Br)cc1)N1CCCCCC1	none (no result: STK33 inh)
C[C@H]1CN([C@@H](C)CO)C(=O)Cc2cc(NC(=O)Nc3ccccc3)ccc2O[C@H]1CN(C)Cc1ccccc1	none (no result: PD-1 reversal)
C[C@@H]1CN([C@H](C)CO)C(=O)Cc2cc(NC(=O)Cc3ccccc3)ccc2O[C@@H]1CN(C)Cc1ccc(Oc2ccccc2)cc1	NOMO-1 viab 115.6
C[C@@H]1CN([C@H](C)CO)C(=O)c2cc(NC(=O)Nc3cccc4ccccc34)ccc2O[C@H]1CN(C)Cc1ccc(Oc2ccccc2)cc1	NOMO-1 viab 109
C=C1C(=O)O[C@@H]2/C=C(\C)[C@@H](OC(=O)C(O)C(C)C)C/C=C(/C)C[C@@H](OC(=O)/C(=C/CO)CO)[C@@H]12 (stereo partly drawn)	NOMO-1 viab 121
CCOc1ccccc1OCC(=O)Nc1ccccc1[N+](=O)[O-]	none
COC(=O)COc1cccc(NC(=O)c2ccc(-c3ccccc3)cc2)c1	NOMO-1 viab 112.6
Cc1cccc(C(=O)Nc2cccc(OCC(=O)O)c2)c1	none
COC(=O)c1c(NC(=O)c2ccc(N(C)S(=O)(=O)c3ccc(C)cc3)cc2)sc2c1CCCC2	none (no result: PD-1 reversal)
C[C@H](CO)N1C[C@H](C)[C@@H](CN(C)Cc2ccc(Oc3ccccc3)cc2)Oc2c(NC(=O)Nc3ccc(F)cc3)cccc2C1=O	NOMO-1 viab 99.0 (no result: STK33 inh)
